# Records with an inconclusive call do not appear. A number with no mark means an inactive call. Calls of active or inactive are those of the source. Calls follow the shape of the dose curve; as a rule, active = well fitted inhibition curve with a large enough effect; inconclusive = small, poorly fitted or top-dose-only effect; inactive = flat fitted curve, though single readings scatter.
# Experiment: P-glycoprotein substrates identified in KB-8-5-11 adenocarcinoma cell line, qHTS therapeutic library screen (AID 1346987); also: nearly all actives have a fitted effect of over 65% in size
# Settings: KB-8-5-11 (P-gp overexpressing) viability, CellTiter-Glo, 72 h; series mostly up to 44.5 µM; activity change, negative = cytotoxicity: at the top concentration
# Summary of the method: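 KB-8-5-11: colchicine-selected sub-line of KB-3-1 over-expressing P-gp; assay medium lacked colchicine. 72 h drug exposure at 37 degree C, CellTiter-Glo.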
# % is scaled to controls: 0 for no effect and ±100 for the full control effect; potency is read from the fitted curve at half-maximal effect.
Structure (SMILES),Potency,"activity change, negative = cytotoxicity",outcome
C=C1CC2[C@@]3(C)C=CC(=O)C(C)(C)C3=C(O)C(=O)[C@@]2(C)C2(C(=O)OC)C(=O)C(C)OC(=O)[C@@]12C (stereo not given in full),8.93 µM (active),,
COc1cc2c(cc1OCCCN1CCCC1)N=C(N)C21CCC1,,6.8%,
C=CC(C)(O)CC/C=C(/C)COC(=O)C(C)C1CCC(C)(C=C)O1 (stereo not given),,-19%,
O=C(O)C1=CO[C@@H](O[C@@H]2O[C@H](CO)[C@@H](O)[C@H](O)[C@H]2O)[C@@H]2C(CO)=CC[C@H]12,,2.03%,
CCCN(CC)C(CC)C(=O)Nc1c(C)cccc1C (stereo not given),,-3.33%,
CCC(C)(C)OC(=O)N[C@@H](Cc1c[nH]c2ccccc12)C(=O)N[C@@H](CCSC)C(=O)N[C@@H](CC(=O)O)C(=O)N[C@@H](Cc1ccccc1)C(N)=O,,1.06%,
Nc1nc2c(cnn2CCCc2ccc(O)cc2)c2nc(-c3ccco3)nn12,,,inactive
CCc1cc2c(cc1CC)CC(NCC(O)c1ccc(O)c3[nH]c(=O)ccc13)C2 (stereo not given),,8.45%,
CCC(C)C(C(=O)OCC[N+](C)(CC)CC)c1ccccc1 (stereo not given),,-0.686%,
CN1CCC(NC(=O)c2cc(-c3c(O)cc(O)cc3Oc3ccc([N+](=O)[O-])cc3)on2)CC1,11.6 µM (active),,
CCCC(Nc1nc(-c2ccc(NC(=O)NCC)c(OC)c2)ncc1C)c1cccnc1 (stereo not given),1.16 µM (active),,
COc1c(C)cnc(Cn2cc(C#CCC(C)(C)O)c3c(Cl)nc(N)nc32)c1C,0.0326 µM (active),,
Cc1cc(F)ccc1-c1nc(NCCN=C(N)NC#N)nc2c1ccc(=O)n2-c1c(F)cccc1F,,-6.45%,
CC(O)C(C)n1ncn(-c2ccc(N3CCN(c4ccc(OCC5COC(Cn6cncn6)(c6ccc(Cl)cc6Cl)O5)cc4)CC3)cc2)c1=O (stereo not given),14.6 µM (active),,
O=C(O)CC(O)(CC(=O)O)C(=O)O,,-13.5%,
O=C(Nc1ccc(-c2ccnc(Nc3ccc(N4CCOCC4)cc3)n2)cc1)C1CCCN1 (stereo not given),14.6 µM (active),,
CC(=O)N[C@H]1[C@H](O[C@H]2CC[C@@]3(C)C(CC[C@]4(C)C3CC=C3C5CC(C)(C)CC[C@]5(C(=O)O)C(O)C[C@]34C)C2(C)C)O[C@H](CO[C@@H]2O[C@H](C)[C@H](O)[C@H](O)[C@H]2O[C@@H]2OC[C@@H](O)[C@H](O)[C@H]2O)[C@@H](O)[C@@H]1O (stereo not given in full),,-2.51% [at 9.29 µM],
O=c1nc(-c2ccccn2)sc2ccccc12,,-4.86%,
CC(=O)OC1C(=O)C2C3OCC4=C3[C@@](C)(CC[C@@H]4O)CC[C@]2(C)[C@H]1C(C)C (stereo not given in full),,-6.73%,
CCOC(=O)[C@H](CCc1ccccc1)N[C@H]1CCCN2CCC[C@@H](C(=O)O)N2C1=O,,-7.1%,

Structure (SMILES),Potency,"activity change, negative = cytotoxicity",outcome
CCc1cc(C(N)=O)ccc1-n1nc(C(C)C)c2c(-n3cnc(-c4cnn(C)c4)c3)ccnc21,3.66 µM (active),,
CS(=O)(=O)OCCCNCCCOS(C)(=O)=O,,9.05%,
CC(C)(S)C(=O)N[C@@H](CS)C(=O)O,inactive,,
CNC[C@@H]1CC[C@@H](N)[C@@H](O[C@H]2[C@H](O)[C@@H](O[C@H]3OC[C@](C)(O)[C@H](NC)[C@H]3O)[C@H](N)C[C@@H]2N)O1,,1.56%,
COC1CCN(c2cccc(-c3cc(NC(C)=O)nc(-n4nc(C)cc4C)n3)n2)CC1,20.6 µM (active),,
CN1CC(O)c2cc(N=NC(N)=O)c(O)cc21 (stereo not given),,-12.5%,
C=C1CC2C3CCC4=CC(=O)C=C[C@]4(C)[C@@]3(F)[C@@H](O)C[C@]2(C)[C@@]1(O)C(=O)COC(C)=O (stereo not given in full),,-9.95%,
C=CC(=O)N1CCC[C@@H](n2nc(-c3cccc(C(=O)Nc4ccc(C(C)C)c(C)c4)c3)c3c(N)ncnc32)C1,,-21.4%,
CC(C)(C)CC(=O)OCC(=O)[C@@]12OC(C)(C)O[C@@H]1C[C@H]1[C@@H]3CCC4=CC(=O)C=C[C@]4(C)[C@@]3(F)[C@@H](O)C[C@@]12C,,-11.8%,
CC(=O)O[C@@H]1[C@@H](O)[C@H](O[C@@H]2[C@@H](O)[C@@H](O)[C@H](O[C@H]3[C@H](O[C@H]4[C@H](O[C@H]5CC[C@@]6(C)C(CC[C@]7(C)C6CC=C6[C@@H]8CC(C)(C)CC[C@]8(C(=O)O)CC[C@]67C)[C@]5(C)CO)O[C@H](CO)[C@@H](O)[C@@H]4O)OC[C@@H](O)[C@@H]3O)O[C@H]2C)OC[C@H]1O (stereo not given in full),,7.23% [at 9.29 µM],
COC1CC(=O)C23C(=O)NC(CC(C)C)C2C(C)C(C)=CC3/C=C(\C)CCCC1O (stereo not given),,-12.3% [at 17.3 µM],
COC1C=C(C)C(O)(CO)C2(C)CCCC(C)(C)C12 (stereo not given),,-18.1%,
O=C(Nc1ccc(N2C(=O)[C@@H]3[C@H](C2=O)[C@@H]2C=C[C@H]3C2)c(Cl)c1)c1ccccn1,,-35.5%,
O=C(Nc1nc2cc(C(F)(F)F)cc(NC3CC3)n2n1)c1cccnc1,2.91 µM (active),,
COc1cc([C@@H]2c3cc4c(cc3C(O[C@@H]3O[C@@H]5COC(c6cccs6)O[C@H]5[C@H](O)[C@H]3O)C3COC(=O)[C@@H]32)OCO4)cc(OC)c1O (stereo not given in full),,-19%,
COc1ccc(C#Cc2ccc(C(=O)N3CCC[C@@H](O)C3)c(F)c2)cc1,,-33.3%,
C[C@@H](NC(=O)C(=O)c1c[nH]c2ccc([N+](=O)[O-])cc12)c1ccccc1,,-8.17%,
O=C(NCCN1CCN(c2cccc3ccc(O)cc23)CC1)c1ccc(F)cc1,,-20.3%,
CNC(=O)c1ccc2c(c1)CCO[C@H]2CCN1CCN(c2ccc(OC)cc2)CC1,,-16.4%,
CC(C)(C)NC(=O)[C@H]1CC[C@H]2[C@@H]3CC[C@H]4NC(=O)CC[C@]4(C)[C@H]3CC[C@]12C,,-25.1%,

# From PubChem BioAssay (NCATS)
